Rce1 inhib: inhibitors of yeast Ras-converting enzyme; yeast membranes, quenched prenylated peptide cleavage fluorescence; calls only; hit rate 0.27% among 290,000; Q03530;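 active = fall in fluorescence gain of 50% or more versus controls, with final raw signal at or below 3038400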;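 also: plate controls were neutral control wells for no effect and wells lacking membranes for full effect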
PERK inhibitor: inhibitors of human PERK kinase. CHO PERK-DD fusion, SEAP luminescence translation reporter. inhibition, % at 5.6 µM. hit rate 0.17% among 220,000. AID 1416;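 active = inhibition above the mean inhibition of all tested compounds plus 3 SD, set separately per screening campaign, cut at about 2.9% in these data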;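 also: PERK kinase domain activated by AP20187 dimerizer at 100 nM; 0% = DMSO with dimerizer and 100% = rapamycin at 8.4 µM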
Target sequence (Q9NZJ5 whole entry, looked up, the tested form may be a part): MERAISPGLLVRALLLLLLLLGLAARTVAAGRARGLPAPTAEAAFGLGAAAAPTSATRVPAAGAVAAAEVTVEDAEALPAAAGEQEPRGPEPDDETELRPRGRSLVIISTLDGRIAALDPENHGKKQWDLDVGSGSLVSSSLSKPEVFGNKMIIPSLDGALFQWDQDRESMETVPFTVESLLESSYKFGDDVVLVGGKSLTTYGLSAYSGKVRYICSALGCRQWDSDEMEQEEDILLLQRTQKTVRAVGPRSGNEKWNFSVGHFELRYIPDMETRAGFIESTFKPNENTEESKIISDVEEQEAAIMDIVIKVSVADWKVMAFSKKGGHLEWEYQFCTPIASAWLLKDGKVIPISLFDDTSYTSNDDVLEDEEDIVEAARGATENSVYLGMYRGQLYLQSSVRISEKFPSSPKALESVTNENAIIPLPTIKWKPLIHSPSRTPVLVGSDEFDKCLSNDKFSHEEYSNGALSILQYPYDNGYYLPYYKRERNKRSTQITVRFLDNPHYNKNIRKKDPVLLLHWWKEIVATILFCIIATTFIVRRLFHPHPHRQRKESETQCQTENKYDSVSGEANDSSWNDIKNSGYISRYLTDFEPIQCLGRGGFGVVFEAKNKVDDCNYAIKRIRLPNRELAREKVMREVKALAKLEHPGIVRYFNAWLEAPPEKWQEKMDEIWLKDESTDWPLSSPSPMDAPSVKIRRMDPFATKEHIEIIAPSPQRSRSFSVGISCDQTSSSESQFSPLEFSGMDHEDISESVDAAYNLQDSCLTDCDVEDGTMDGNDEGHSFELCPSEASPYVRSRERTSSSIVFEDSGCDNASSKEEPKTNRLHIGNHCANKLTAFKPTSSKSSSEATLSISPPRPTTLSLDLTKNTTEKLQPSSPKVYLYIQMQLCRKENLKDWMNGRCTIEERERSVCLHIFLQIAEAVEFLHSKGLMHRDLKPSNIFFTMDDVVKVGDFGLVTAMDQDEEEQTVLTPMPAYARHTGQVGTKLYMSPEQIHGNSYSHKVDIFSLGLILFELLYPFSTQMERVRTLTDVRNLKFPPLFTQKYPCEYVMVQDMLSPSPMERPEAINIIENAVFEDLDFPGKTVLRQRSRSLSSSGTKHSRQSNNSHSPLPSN
NALP1 inh: blocks the NALP1 inflammasome reconstituted in yeast; inhibition, % at 10 µM; hit rate 0.61% among 280,000; AID 2071; S. cerevisiae NALP1/ASC/caspase-1 growth, X-gal OD620, 72 h; in the data active = inhibition mostly above about 24%, no sharp cut-off; inactive = mostly below about 32%
V-ATPase pH: yeast V-ATPase proton transport regulation by pHLuorin | S. cerevisiae, pHLuorin cytosolic pH fluorescence | response, % at 10 µM | hit rate 0.37% among 350,000 | AID 504577; in the data active = response mostly above about 7.3%, no sharp cut-off; inactive = mostly below about 5.4%; also: actives read high
CR mimetic SO: lowers age-related superoxide in aged yeast cells; S. cerevisiae aged cells, superoxide DHE fluorescence; active compounds read low; superoxide response (% of plate mean), % at 10 µM; hit rate 0.18% among 330,000;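 active = superoxide response under a set limit, about three screen SD below normal, cut at about 65% in these data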;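 also: yeast aged for seven days with compound at 30 °C before DHE staining; 100% = average MFI of all compound-treated wells on the plate with controls excluded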
NLRP3 yeast inh: blocks the NALP3 inflammasome reconstituted in yeast | Yeast reconstituted NLRP3/ASC/caspase-1, beta-gal luminescence, 24 h | hit rate 0.39% among 330,000 | inhibition, % at 10 µM;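 active = inhibition of 50% or more; inactive = inhibition below 50%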;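 also: plate controls were induced DMSO wells for no effect and uninduced yeast grown without galactose for full effect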
Superoxide pick: confirmation of caloric restriction mimetics inhibiting yeast age-related superoxide | shares compounds with CR mimetic SO | S. cerevisiae aging, superoxide DHE fluorescence; active compounds read low | superoxide response (% of plate), % at 10 µM | hit rate 1% among 850;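 active = superoxide signal below 65% of the plate average of sample wells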;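 also: cells aged with compound for 7 days at 30 degrees C before staining; 100% equals mean DHE fluorescence of all compound wells on the plate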
DHE counter: counter-screen for compounds affecting DHE oxidation and fluorescence in yeast; shares compounds with CR mimetic SO; S. cerevisiae BY4741, flow cytometry; active compounds read low; fluorescence response, % at 10 µM; 850 tested, under 10 active;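 active = fluorescence response below 15%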;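 also: percent of the mean fluorescence averaged over all compound wells on the plate; lower means stronger quenching of DHE signal or ROS scavenging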
NALP3 yeast conf: NALP3 inhibition confirmation in yeast; shares compounds with NLRP3 yeast inh; yeast expressing human NALP3, luminescence; inhibition, % at 10 µM; hit rate 81% among 1,300; AID 435006; in the data active = inhibition above about 48%
Casp1 ASC ctr: active in yeast caspase-1-ASC counter-screen for NALP3 inhibitors; shares compounds with NLRP3 yeast inh; yeast expressing Caspase-1-ASC, luminescence counter screen; inhibition, % at 10 µM; hit rate 66% among 1,000; AID 488784
NALP3 retest: retest-confirmed inhibitor of NALP3 in yeast. yeast expressing human NALP3, luminescence read-out. hit rate 53% among 1,000. shares compounds with NLRP3 yeast inh. inhibition, % at 10 µM
V-ATPase pH SP: yeast V-ATPase proton transport regulation. shares compounds with V-ATPase pH. S. cerevisiae pHLuorin cytosolic pH. response, % at 10 µM. hit rate 2% among 980; in the data active = response above about 24%;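 also: plate controls were vehicle wells for no effect and positive control wells for full effect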
The depositor's hits bear a star; i = inactive; . = not tested or not shown; + = active, no number. The list is not random: actives were taken first. Their share in the collection is about 1.6%. Rule as the data show it, unless noted: active = inhibition above about 50%; inactive = the rest.

SMILES	Rce1 inhib	PERK inhibitor	NALP1 inh	V-ATPase pH	CR mimetic SO	NLRP3 yeast inh	Superoxide pick	DHE counter	NALP3 yeast conf	Casp1 ASC ctr	NALP3 retest	others
COC(=O)CN(c1ccc(C)cc1)S(=O)(=O)c1ccc(F)cc1	i	0.1	10.2	-4.0	49.9*	58.0*	103.9	106.9	55.3*	.	.
Cc1ccc(S(=O)(=O)CC(CN2CCCCC2)N2CCCCC2)cc1 (stereo unspecified)	.	0.1	-6.7	-2.9	.	.	.	.	.	.	.
N#C/C(=C\c1ccccn1)c1nc2ccccc2s1	.	1.2	5.7	-1.2	101.6	26.3	.	.	.	.	.
Cn1c(-c2ccccc2)cc(=O)c2ccccc21	i	0.2	0.3	0.2	105.1	13.1	.	.	.	.	.
Cc1cc(NS(=O)(=O)c2ccccc2)cc(Cl)c1O	.	2.0	14.5	-4.6	103.2	3.5	87.1	91.5	.	.	.
COc1ccc(Cl)cc1NS(=O)(=O)c1cn(C)nc1C	i	.	-1.7	2.0	103.6	25.8	.	.	.	.	.
c1ccc(OCc2nnnn2-c2ccccc2)cc1	i	1.1	-25.3	0.8	111.2	-104.7	.	.	-66.3	-19.9	-36.1
CCOC(=O)c1c(NC(=O)CSc2nnnn2-c2ccccc2OCC)sc2c1CC(C)(C)NC2(C)C	i	.	.	-1.8	89.4	5.0	.	.	.	.	.
C[C@H](CO)N1C[C@H](C)[C@@H](CN(C)Cc2cncnc2)Oc2cc(Br)ccc2S1(=O)=O	.	.	.	1.9	.	.	.	.	.	.	.
C[C@@H]1CN([C@@H](C)CO)C(=O)c2cc(Br)cnc2O[C@@H]1CN(C)Cc1cncnc1	.	.	.	-1.7	.	.	.	.	.	.	.
C/C(CCC12CC3CC(CC(C3)C1)C2)=N\NC(N)=S	i	1.2	5.6	0.5	64.0*	58.0*	113.9	103.9	50.2*	69.9*	41.4
CCOC(=O)CSc1nnc(-c2ccccc2)o1	i	1.4	3.7	1.8	98.6	13.1	114.2	125.3	.	.	.	V-ATPase pH SP=-3.2
N#C/C(=C/c1cccs1)c1nc2ccccc2[nH]1	i	-0.8	62.8	-4.7	60.5*	80.3*	110.9	106.8	70.1*	83.5*	88.2*
N#Cc1ccc(Nc2ccccc2)c(N)c1	i	1.2	-4.4	-4.0	60.8*	26.1	93.3	107.1	.	.	.
CC(C)Cn1c2ccccc2c2cc(C(=O)O)ccc21	i	1.9	-9.1	-0.8	120.9	-123.3	110.5	91.1	8.6	.	.
COc1c(O)c(=O)n2c3ccccc3c3ccnc1c32	i	.	.	-3.2	62.4*	76.9*	88.6	95.2	85.1*	80.3*	82.0*
CCN(CC)S(=O)(=O)c1cc(OC)c(Cl)cc1Cl	i	1.5	21.1	0.1	58.5*	54.7*	98.3	100.9	64.4*	52.8*	50.0*
CCSc1ncc(Cl)c(C(=O)Nc2ccc(S(N)(=O)=O)cc2)n1	i	.	-1.0	4.3	63.3*	13.9	101.8	102.4	.	.	.
O=C(CN1CCN(c2ccccn2)CC1)Nc1cccc(Cl)c1Cl	i	.	11.5	-2.3	86.5	35.5	110.7	108.6	.	.	.
CCn1c(C)nc2c(=O)oc3ccccc3c21	+	0.7	-2.1	-3.3	65.1*	-9.5	94.0	97.4	.	.	.
Cn1c2ccccc2c(=O)c2c(=O)n(C3CCCCC3)c(-c3cccs3)nc21	i	-0.6	10.4	0.5	65.2*	58.3*	109.9	97.6	70.7*	55.4*	52.0*
O=C(CSc1c[nH]c2ccccc12)N1CCCc2ccccc21	i	-0.5	29.2	-4.2	113.8	31.2	.	.	.	.	.
Cn1ccsc1=NC(=O)c1ccccc1F	i	1.9	-24.7	1.6	88.3	27.1	.	.	.	.	.
O=C(OCc1c(F)cccc1Cl)c1cnc2ccccc2n1	.	.	16.7	-3.8	53.6*	4.2	101.1	88.1	.	.	.
Cc1cc(C(=O)COc2cccnc2[N+](=O)[O-])c(C)n1-c1ccccc1	i	-0.1	-2.3	-2.6	58.0*	-6.1	123.4	128.6	.	.	.
SMILES	Rce1 inhib	PERK inhibitor	NALP1 inh	V-ATPase pH	CR mimetic SO	NLRP3 yeast inh	Superoxide pick	DHE counter	NALP3 yeast conf	Casp1 ASC ctr	NALP3 retest	others
COc1cc(C)c(S(=O)(=O)N2CCCC2)cc1C	i	0.8	23.8	-1.8	58.9*	77.0*	80.2	91.8	83.1*	86.7*	64.8*
CCC(=Nc1ccccc1O)C1=C(O)CC(c2ccccc2)CC1=O (stereo unspecified)	i	-0.7	31.7	1.2	61.6*	62.1*	69.8	97.9	73.9*	55.0*	56.1*
O=c1c2ccc(Cl)cc2nc(-c2cccc(C(F)(F)F)c2)n1O	i	-1.0	1.8	10.6*	64.8*	52.2*	87.5	88.6	63.2*	44.2	52.2*
Cn1c(C(=O)N2CCCc3ccccc32)cc2sccc21	i	-0.3	-1.7	6.8	82.6	51.3*	.	.	64.2*	39.8	35.2
COc1ccc(CC(=O)Nc2nc(-c3cccnc3)cs2)cc1	i	0.7	24.4	0.3	62.6*	-11.7	98.3	108.1	.	.	.
COc1ccc2nc3n(c(=O)c2c1)-c1ncccc1C(=O)NC3CC(C)C (stereo unspecified)	.	.	.	-0.7	.	.	.	.	.	.	.
CC1CCCN(C(=O)c2cccc(S(=O)(=O)NCc3ccccc3)c2)C1 (stereo unspecified)	.	.	.	-0.7	.	.	.	.	.	.	.
Cc1ccc(NC(=O)Nc2ncccc2C)cc1	i	0.7	11.3	-5.5	86.9	42.7	.	.	.	.	.
CCOC(=O)c1c(C)nc2ccccc2c1C	i	0.3	23.0	-2.6	99.7	17.0	.	.	.	.	.	V-ATPase pH SP=1.3
Cc1ccc(-c2nnc(Nc3ccc(O)cc3)c3ccccc23)cc1S(=O)(=O)NCCO	i	.	6.2	0.6	106.4	12.6	124.4	115.9	.	.	.
O=c1c2sc(-c3ccccc3)cc2nc2n1CCC2	i	-0.7	-91.4	0.8	47.6*	55.3*	82.9	106.5	48.5	45.5	30.4
CCc1ncc(C(O)c2ccc(Cl)cc2)n1Cc1ccccc1 (stereo unspecified)	.	.	.	-1.8	.	.	.	.	.	.	.
CC(C)Cn1c(=S)[nH]c2cc(C(=O)O)ccc2c1=O	i	-0.1	.	0.5	106.3	9.9	.	.	.	.	.
CC(C)(C)c1ccc(C(=O)Nc2cccc(-n3cnnn3)c2)cc1	i	.	18.3	-1.0	105.0	52.3*	.	.	65.0*	58.1*	26.6
Cc1cc2ccccn2c1C(=O)c1ccccc1F	i	.	18.2	0.5	61.5*	50.9*	97.1	101.5	61.0*	49.2	41.4
CC1=C(c2ccccc2)C(O)(c2ccccc2)C(C)C1=O (stereo unspecified)	.	.	.	2.1	.	.	.	.	.	.	.

Screening results: PubChem, several laboratories
